# KB-3-1 tox: KB-3-1 parental cell cytotoxicity; Potency, µM (top dose mostly 46.1 µM), actives largely listed as cytotoxic; KB-3-1 viability, CellTiter-Glo ATP luminescence, 72 h; actives 1.4% (n = 400,000); also: % is scaled to controls: 0 for no effect and ±100 for the full control effect; nearly all actives have a fitted effect of over 60% in size
#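 KB-3-1 parental drug-naive adenocarcinoma cells in DMEM/10% FBS, incubated 72 h at 37 C with pin-transferred compounds across a concentration series. Viability by CellTiter-Glo luminescence; concentration-response curves fitted after normalization.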
# HT1080 IDH1KD tx: HT-1080 IDH1 knockdown cell toxicity (counter line); AID 686971; Potency, µM (top dose mostly 46.1 µM), for inactives: at the top dose activity, negative = toxicity, actives largely listed as cytotoxic; HT-1080 IDH1 knockdown viability, ATP luminescence, 48 h; actives 2% (n = 360,000);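 also: 0% = DMSO wells and -100% = cell-free medium wells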
#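 After a 2 h attachment period, IDH1KD HT-1080 cells took pin-transferred compound for 48 h at 37 °C; ATP-based luminescence after 10 min room-temperature reagent incubation reported viability.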
# HT1080-NT tox: kills 2HG-producing HT-1080-NT fibrosarcoma cells. HT-1080-NT fibrosarcoma viability, CellTiter-Glo ATP luminescence, 48 h. Potency, µM (series often up to 46.1 µM), for the others: at the highest dose activity, negative = less viability, most hits filed as cytotoxic. actives 1.6% (n = 360,000);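 also: NT is the 2HG producing partner of a matched IDH1 knockdown line; 0% = DMSO-treated cells and -100% = media-only wells without cells; nearly all actives have a fitted effect of over 55% in size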
#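 Viability by CellTiter-Glo luminescence after 48 h compound exposure at 37C of HT-1080-NT cells (750/well, RPMI, 5% FBS). % activity scaled between DMSO wells and medium-only wells, then curve-fitted and categorized by curve class.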
# SW480 rereplic: inducers of DNA re-replication in SW480 colon cancer cells; SW480 DNA re-replication, Hoechst DNA content imaging, 48 h; Potency, µM (titrated, usually from 46.1 µM), without a hit: top-dose re-replication activation, most hits filed as activators; actives 1.8% (n = 340,000); AID 624297; also: % of control where 0% means no effect; nearly all actives have a fitted effect of over 55% in size
#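 Image-based DNA-content assay: after two days of treatment, nuclei were labelled with the DNA dye Hoechst and imaged, and hits were compounds raising the count of nuclei showing high fluorescence intensity.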
# MCF10A rereplic: induces DNA re-replication in MCF 10a normal breast cells. Potency, µM (titrated, usually from 46.1 µM), inactives show at the highest dose activity, positive = re-replication, hits mostly activators. actives 2.9% (n = 350,000). MCF 10A DNA re-replication, Hoechst nuclear intensity, 48 h; also: % of control where 0% means no effect; nearly all actives have a fitted effect of over 50% in size
# KB-V1 cytotox: kills drug-selected multidrug resistant KB-V1 cells; KB-V1 MDR cells viability, CellTiter-Glo, 72 h; Potency, µM (highest dose often 46.1 µM), hits mostly cytotoxic; actives 3.4% (n = 400,000); AID 1347076; also: % is scaled to controls: 0 for no effect and ±100 for the full control effect; nearly all actives have a fitted effect of over 60% in size
#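 Compound-treated KB-V1 multidrug-resistant cells, 72 h, 37 degrees C; viability by CellTiter-Glo. Fitted qHTS curves give the values.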
# * marks the source's active call; other numbers are inactive results; i = inactive; ? = inconclusive; · = not tested or not shown; [ ] = dose if it differs, or a comment. Most compounds without a hit are left out; they make up all but 7.9% or so of the library. Calls follow the shape of the dose curve; as a rule, active = well fitted curve in the direction sought with a large enough effect; inconclusive = small, poorly fitted or top-dose-only effect, or another doubt; inactive = no such curve, though single readings can be large; an effect the other way counts as inactive or inconclusive. Potency is read from the fitted curve at half-maximal effect.
SMILES,KB-3-1 tox,HT1080 IDH1KD tx,HT1080-NT tox,SW480 rereplic,MCF10A rereplic,KB-V1 cytotox
CN1C(C(=O)c2ccccc2)=C(OC(=O)c2ccc(Br)cc2)c2ccccc2S1(=O)=O,i,·,·,·,·,i
CC(C)c1ccc(CN2CCC2(C)C(=O)Nc2ccc3c(c2)OCO3)cc1 (stereo not given),16µM*,?,?,·,·,?
O=C(Cc1cccs1)Nc1nnc(CCc2ccccc2)s1,i,3%,-2%,-1%,0%,18µM*
COc1cccc(C(=O)Nc2nc(-c3ccc(S(=O)(=O)N4CCOCC4)cc3)cs2)c1,i,-12%,-14%,5%,13%,i
Cc1ccc(NC(=S)Nc2ccc(C(C)C)cc2)cc1S(=O)(=O)N1CCCCCC1,i,21µM*,?,?,?,15µM*
Cc1ccc(-c2cc(-c3ccco3)c3c(N)c(C(=O)NN)oc3n2)cc1,?,?,-3%,21µM*,7.3µM*,i
Cc1cc(C(=O)NCc2ccccc2)c2c(C)nn(-c3cccc(Cl)c3C)c2n1,i,·,·,·,·,i
O=C(CN1CCN(S(=O)(=O)c2ccc3ccccc3c2)CC1)Nc1ccc2c(c1)CCC2,i,10%,1%,22%,11%,18µM*
CCc1ccc(N2C(=O)C(Cl)=C(Nc3ccc(C(=O)N4CCCC4)cc3)C2=O)cc1,i,-26%,-4%[9.24 µM],?,10µM*,i
Fc1ccc(CNc2nc3c(-c4ccc(F)cc4)nnn3c3ccccc23)cc1,i,·,·,·,·,i
O=C(Cn1c(=O)n(Cc2nc(-c3ccccc3)no2)c(=O)c2cc3c(cc21)OCO3)Nc1cccc(C(F)(F)F)c1,?,·,·,·,·,i
O=C(/C=C/c1ccc(S(=O)(=O)N2CCOCC2)cc1)NC(=S)Nc1ccc(Cl)cc1Cl,i,-13%,-21%,?,16µM*,i
Clc1ccc(CN(Cc2ccccc2)C(c2cccs2)c2nnnn2C2CCCC2)cc1 (stereo not given),i,-17%,-16%,?,?,?
O=c1c(-c2nnc(SCc3ccc(Cl)cc3Cl)o2)cccn1Cc1ccccc1,?,-1%,0%,0%,7%,2.9µM*
COc1ccc(/C=C/C(=O)Nc2ccc(C)c(S(=O)(=O)N3CCOCC3)c2)cc1,i,21µM*,?,-32%,6%,4.1µM*
Cc1cccc(N2CCN(C(=O)CNC(=O)c3ccccc3)CC2)c1C,?,?,-25%,2%,11%,i
CCn1ccc(C(=O)NC2=NCCS2)n1,i,13%,-3%,23µM*,-67%,i
CCOC(=O)N1CCN(C(=O)c2ccc3nc(SCc4ccc(F)cc4)n(C)c3c2)CC1,i,-7%,-8%,-4%[9.22 µM],17%,9.2µM*
OCc1ccccn1,·,·,·,-6%,12%,·
COc1ccccc1NS(=O)(=O)c1ccc(N/N=C/c2ccccc2OCC(=O)O)c([N+](=O)[O-])c1,i,-14%,-17%,-11%,?,i
Cc1cc(Br)cc(/C=N/NC(=O)c2ccc3c(c2)OCO3)c1O,?,16µM*,?,?,-1%,i
COc1ccc(/C=C/C(=O)c2cc(F)ccc2OC(=O)c2ccccc2OC)cc1OC,5.2µM*,1.3µM*,1µM*,?,13µM*,3.3µM*
O=C(Nc1nc2ccc(F)cc2s1)c1ccccn1,?,8.2µM*,?,5.2µM*,18µM*,i
Cc1ccc(S(=O)(=O)N2CCOCC2)cc1C(=O)OCC(=O)c1ccc[nH]1,i,0%,-3%,-24%,2%,i
Nc1nc(NCCc2ccccc2)nc(NCc2ccccc2)c1[N+](=O)[O-],?,-5%,-4%,9%,4%,i
SMILES,KB-3-1 tox,HT1080 IDH1KD tx,HT1080-NT tox,SW480 rereplic,MCF10A rereplic,KB-V1 cytotox
c1ccc(CN2CCC(N3CCC(N4CCCCCC4)CC3)CC2)cc1,i,-4%,-19%,?,?,i
Cc1cc(C2(c3ccc(O)c(C)c3)OC(=O)c3ccccc32)ccc1O,i,-6%,0%,?,?,i
COc1ccc2cc(C(C)C(=O)N3CCC(C)CC3)ccc2c1 (stereo not given),21µM*,?,15µM*,?,?,?
CSc1nnc2n(-c3cccc(C)c3)c(=O)c3c4c(sc3n12)CCCC4,i,·,·,·,·,?
CN(C)CCOC(=O)CCCCCCCCC(=O)OCCN(C)C,i,30%,11%,3.7µM*,-1%,i
CCCOc1ccc(C(=O)Nc2ccc3oc(-c4ccc(N(C)C)cc4)nc3c2)cc1,i,·,·,·,·,i
CC(C)(C)NC(=O)CN(Cc1cccs1)C(=O)c1csnn1,i,-1%,17%,-12%,1%,i
O=C1c2cccc(OCC(=O)N3CCCc4ccccc43)c2CCN1Cc1ccc(F)cc1,?,-25%,-24%,10%,15µM*,9.2µM*
Cc1ccc(OCc2cc(C(=O)N(C)CCc3ccccn3)no2)cc1C,i,-1%,-5%,?,?,i
CN1CCN(C2Cc3cc(F)ccc3Sc3ccc(Cl)cc32)CC1 (stereo not given),i,?,-24%,?,21µM*,i
CS(=O)(=O)N(CC(=O)N1CCc2ccccc2C1)c1ccc(Cl)cc1F,i,4%,4%,2%,3%,i
O=C(COc1ccc2ccccc2c1)NNC(=O)Cc1ccccc1,i,18%,26%,-30%,-8%,i
CCOC(=O)C(CC)/C(C)=N\NC(=O)c1ccccc1O (stereo not given),?,16µM*,?,?,?,2.1µM*
Cc1cc(C)c2oc(C(=O)Nc3nc4ccc(Cl)cc4s3)cc(=O)c2c1,i,·,·,·,·,?
CC1(Oc2ccc(Cl)cc2)CCN(Cc2ccc(-c3ccccn3)cc2)C1 (stereo not given),i,-16%,-13%,·,·,i
O=C(CC1SC(N2CCCC2)=NC1=O)Nc1ccc(C(=O)NCCOc2ccccc2F)cc1 (stereo not given),i,-1%,1%,0%,-1%,i
Cc1sc(N)nc1-c1ccc(Oc2ccccc2)cc1,i,1%,0%,1%,1%,i

# Compound activity: PubChem, National Center for Advancing Translational Sciences (NCATS)
